The text below walks through data of PubChem BioAssay AID2685 (National Center for Advancing Translational Sciences (NCATS), 2010).

SMILES strings stand for the structures. Among all 320,000 compounds or so, about 2,100 (0.66%) were called active. Roughly 53% stayed inconclusive and do not appear here. The sample holds actives, similar compounds and a random draw of the others, so the mix is not that of the screen. The call rests on the fitted dose curve; in most records, active means well fitted inhibition curve with a large enough effect in the signal ratio, with a control signal flat (not every such curve was filed as active); inconclusive means small, poorly fitted or top-dose-only effect, or effect the other way, or a change in a side signal; inactive means flat fitted curve, though single readings scatter; the % refers to the signal ratio.
Potency means the concentration at half of the fitted maximal effect.

The test in a line: qHTS Assay for Lipid Storage Modulators in Drosophila S3 Cells.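 On cell number change: cells counted by Cell Tracker Red CMTPX staining in the red channel.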 On lipid storage change, negative = inhibition: on the % scale 0 is the no-effect control and ±100 the full control effect. The conditions noted are these: BODIPY lipid droplet fluorescence, 18-24 h, cells fed with added oleic acid; cell number change: measured here: cell count max response; series mostly up to 46.1 µM; lipid storage change, negative = inhibition: at the top concentration. An excerpt: NIH Molecular Libraries Probe Production Centers Network [MLPCN] NIH Chemical Genomics Center [NCGC] MLPCN Grant: 1 R03 MH085686-01 Assay Submitter (PI): Beller, Mathias; Max-Planck-Institut fur Biophysikalische Chemie NCGC Assay Overview: Storing lipids as a reservoir for energy or the anabolism of elementary metabolites is a common feature of probably all cells and is conserved from bacteria to humans. The universal cellular lipid storage organelle is the so-called lipid storage droplet (LD). Although ubiquitous, LDs share a simple structure composed of a hydrophobic core that harbors the storage lipids, which is shielded by a droplet-specific phospholipid monolayer to which proteins are attached. The current model of LD biogenesis involves an incorporation of the lipid core into the membrane leaflets of the endoplasmic reticulum (ER) followed by a subsequent budding-like maturation of a LD, which ultimately pinches off. Once released, LD volume can increase by localized lipogenesis or fusion of existing droplet. Storage lipids are re-mobilized enzymatically by lipase activity. Lipase regulation in the adipocyte is heavily studied and involves multiple components including catecholamine signaling, the LD-associated proteins Perilipin and comparative gene identification (CGI-58) and at least two lipases named hormone sensitive lipase (HSL) and adipocyte triglyceride lipase (ATGL). LD regulation outside of the adipocyte is poorly understood and only few components are known. However, there is an urgent need to learn more about ectopic fat depots as mislocalized storage of lipids, for example in the liver or muscle, is an eminent health problem associated with insulin resistance or the metabolic syndrome. We developed a laser-scanning cytometer assay to enable 1,536-well screening and combined the results of the small molecules screen with an RNAi database based on lipid storage.
Triacsin C (Sigma-Aldrich T-4540), an inhibitor of long-chain fatty acyl CoA synthetase that blocks synthesis of triglycerides, was used as a positive control for lipid under-storage. A total of 23 nL of compound solution of different concentrations were transferred to the assay plates using a Kalypsys pin tool equipped with a 1,536-pin array containing 10-nL slotted pins (FP1S10, 0.457-mm diameter, 50.8 mm long; V&P Scientific). One microliter of oleic acid (400 uM) was added, and the plate was lidded with stainless steel rubber gasket lined lids containing pinholes. […] Fluorescence was detected by excitation of the fluorophores with a 488-nm laser on an Acumen Explorer (TTP Lab Tech). The total intensity in channel 2 (500-530 nm) reflected lipid droplet accumulation. Cells were detected using channel 3 (575-640 nm) with 5-um width and 100-um depth filters. The ratio of the number of objects in PMT channel 2 over the number of objects in PMT channel 3 was also calculated. Percent activity was computed relative to an internal control (100% inhibited lipid droplet deposition due to the presence of 20 uM Triacsin C), which was added to 32 wells/plate.
(Quantitative high-throughput screening tests each substance at several concentrations.)
Consider `O=C(CCCCCNC(=O)c1ccccc1)N/N=C/c1ccco1`, for which the call was inactive. For `NS(=O)(=O)c1ccc(CCNC(=O)CSc2ccc3ccccc3c2)cc1`, the “lipid storage change, negative = inhibition” value was 2.99% (inactive). Turning to `COCCNC(=O)c1ccc(CSCc2cccc(Cl)c2)o1`, the “lipid storage change, negative = inhibition” value is 11.7% (inactive) and the cell number change was 7.62%. For the molecule `CCC(C)n1[nH]c(=O)cc1N` (stereo unspecified), the “lipid storage change, negative = inhibition” value is -1.97% (inactive) and the cell number change was 5.9%. As to `CCO[C@@H]1OC(C(=O)N2CCN(Cc3ccc4c(c3)OCO4)CC2)=C[C@H](c2ccc3c(c2)OCO3)[C@H]1CCCO`, the “lipid storage change, negative = inhibition” value is -19% (inactive). `Cc1cc(NC2CCCC2)n2nc(C)c(-c3ccccc3)c2n1`: the molecule was classed as inactive and the cell number change is -2.08%.

Regarding `O=C(CSc1ncccn1)Nn1cnnc1`, the Potency is 7.31 µM (active) and the cell number change came to -0.567%. In the case of `CN(C)S(=O)(=O)c1ccc(C(=O)Nc2ccc(S(=O)(=O)NC3=NCCCCC3)cc2)cc1`, the result was inactive.

For `Cc1cc(C)cc(C(=O)/C=C2\NC(=O)CS2)c1`, the “lipid storage change, negative = inhibition” value is -9.56% (inactive). With `CCN=C1S/C(=C/c2ccc(-c3ccc(Cl)cc3C(=O)O)o2)C(=O)N1CC`, the “lipid storage change, negative = inhibition” value is -0.481% (inactive). On to `Cn1c2ccccc2c(=O)c2ccc(C#Cc3ccccn3)cc21`, for which the Potency is 14.6 µM (active) and the cell number change is -26.5%. As for `CCN(C(=O)COC(=O)c1cc(=O)c2ccccc2o1)c1c(N)n(Cc2ccccc2)c(=O)[nH]c1=O`, the “lipid storage change, negative = inhibition” value was -18.7% (inactive). On to `C[N+]1(C)CC2([N+](=O)[O-])CC=C(Oc3ccccc3)C([N+](=O)[O-])(C2)C1` (stereo unspecified), for which the “lipid storage change, negative = inhibition” value was -9.09% (inactive) and the cell number change was -16.8%. On to `O=C1O/C(=C\C(=O)N2CCOCC2)c2ccccc21`, for which the “lipid storage change, negative = inhibition” value was 7.9% (inactive) and the cell number change was determined as 1.94%. Regarding `COc1cc(NC(=O)c2ccco2)c(C(=O)O)cc1OC`, the “lipid storage change, negative = inhibition” value is 9.63% (inactive) and the cell number change is 5.35%. As for `Oc1ccc(Br)cc1C=Nc1ccc(Cl)cc1`, the “lipid storage change, negative = inhibition” value is -3.65% (inactive) and the cell number change was -3.17%.

`CN1CCCC(C(=O)C(C#N)c2ccccc2)C1` (stereo unspecified): the Potency is 29.1 µM (active) and the cell number change was -21.6%. As for `O=S(=O)(c1ccc2c(c1)N(Cc1ccc(Cl)cc1)C1CCCN21)N1CCOCC1` (stereo unspecified), the “lipid storage change, negative = inhibition” value is 7.79% (inactive) and the cell number change is -5.65%. Take `COCCCNC(=O)c1c(-c2ccccc2)noc1C`: the “lipid storage change, negative = inhibition” value is 9.31% (inactive) and the cell number change was determined as 19.6%. For `COc1cc(C(=O)NCCOc2ccccc2)cc(OC)c1OC` the same measures were 1.93% (inactive) and -10.6%. Turning to `O=C(O)CCCC(=O)Nc1ccccc1C(=O)N1CCCC1`, the Potency is 4.61 µM (active) and the cell number change was 0.517%.

Turning to `Oc1ccccc1-n1c(-c2ccccc2)ccc1-c1ccccc1`, the Potency is 2.06 µM (active) and the cell number change worked out at -6.63%. On to `Cc1ccc(NC(=O)Cn2c(O)c(N=NC(N)=O)c3ccccc32)cc1`, for which the “lipid storage change, negative = inhibition” value was -14.8% (inactive) and the cell number change was -8.5%. For `N#Cc1ccsc1NC(=O)CSc1nnc(-c2ccccc2)o1`, the call was inactive and the cell number change is 20.1%. As to `CN=Cc1nc(-c2ccccc2)oc1O`, the “lipid storage change, negative = inhibition” value is 8.51% (inactive) and the cell number change stood at 3.36%.

`O=[N+]([O-])c1cccc(/C=N/Nc2nc(NCc3ccccc3)nc(N3CCOCC3)n2)c1O`: the “lipid storage change, negative = inhibition” value is -7.86% (inactive) and the cell number change was 0.539%. As for `COc1ccc(CN2CCSCC2)cc1C`, the Potency was 23.1 µM (active) and the cell number change was 8.44%. On to `COc1ccccc1NC(=O)/C(C#N)=C/c1cccnc1`, for which the molecule was classed as inactive and the cell number change was 14.4%. As for `O=C(COC(=O)/C=C/c1cccs1)Nc1ccccc1Cl`, the “lipid storage change, negative = inhibition” value is -2.77% (inactive) and the cell number change stood at 11.7%. On to `FC(F)(F)c1cc(C(F)(F)F)c2ccc(N3CCOCC3)nc2n1`, for which the “lipid storage change, negative = inhibition” value is 1.42% (inactive) and the cell number change came out at 4.12%. For `CN(Cc1ccccc1)C(=O)COc1ccccc1Cl` the same measures were -17.2% (inactive) and 10.4%.

`O=C(Cc1c(F)cccc1Cl)NCCCn1ccnc1`: the outcome was inactive and the cell number change was -2.56%.

In the case of `Clc1ccc(N2CCN(Cc3ccco3)CC2)cc1`, the “lipid storage change, negative = inhibition” value was 11.9% (inactive) and the cell number change is 9.59%. Regarding `O=C(C1CC(=O)N(c2ccc(Cl)cc2)C1)N1CCC(c2nc3ccccc3[nH]2)CC1` (stereo unspecified), the “lipid storage change, negative = inhibition” value is 2.22% (inactive).

As to `CCN(CC)S(=O)(=O)c1cc(C(=O)Nc2cccnc2Cl)ccc1Cl`, the outcome was inactive.

Regarding `CCN(CC)C(=O)CSc1nc(C)cc(-c2cccs2)c1C#N`, the molecule was classed as inactive and the cell number change amounted to -17.5%. `Clc1ccc(NNc2ccnc3cc(Cl)ccc23)cc1`: the molecule was called inactive and the cell number change came out at 9.5%.

For `Cc1[nH]c2ccccc2c1SCC(=O)N1CCC(C)CC1`, the “lipid storage change, negative = inhibition” value was -7.23% (inactive) and the cell number change was -5.95%. For the molecule `O=[N+]([O-])c1ccc(-c2nc(-c3cccs3)c(-c3cccs3)[nH]2)cc1`, the Potency was 23.1 µM (active) and the cell number change was 7.44%. In the case of `Cc1cc(C)nc(N2CCC(C(=O)NC3CC3)CC2)n1`, the Potency is 0.58 µM (active) and the cell number change was 11.7%. Consider `COc1ccc(C)cc1NC(=O)C1CCN(S(=O)(=O)c2cccc3cccnc23)CC1`, for which the Potency was 10.3 µM (active) and the cell number change amounted to -24.8%. Consider `O=C(NCc1ccccc1Cl)c1cccc(C(F)(F)F)c1`, for which the “lipid storage change, negative = inhibition” value is -6.95% (inactive) and the cell number change was determined as -20.2%. For `CC(=O)OCC1=C(C(=O)O)N2C(=O)C(NC(=O)c3ccc(COc4ccc(Cl)cc4)o3)C2SC1` (stereo unspecified) the same measures were 6.11% (inactive) and 12.1%.

In the case of `Cc1ccc(C2=NNC(C(O)C(O)C(O)C(O)CO)S2)cc1` (stereo unspecified), the Potency was 23.1 µM (active) and the cell number change stood at -6.96%. As to `COc1ccc(/C=N/NC(=O)c2cccc(Br)c2)cc1CSc1ccccn1`, the “lipid storage change, negative = inhibition” value was 11% (inactive) and the cell number change is 25.3%. As to `COc1cc(NC(C)=O)ccc1NC(=O)c1cc2ccccc2o1`, the “lipid storage change, negative = inhibition” value is 1.23% (inactive) and the cell number change was 11.3%.

As for `COc1ccc(S(=O)(=O)N2CCCCCC2)cc1C(=O)Nc1ccc(C)cn1`, the result was inactive. Regarding `O=C(N/N=C\c1cn(-c2ccccc2)nc1-c1ccccc1)c1ccc(Br)o1`, the Potency is 23.1 µM (active) and the cell number change is 6.81%.

As to `C/C(=N/NC(=O)c1ccncc1)c1ccccc1`, the outcome was inactive and the cell number change is -7.04%. On to `CC(C)c1ccc(OCC(=O)NC(C)c2ccccc2)cc1` (stereo unspecified), for which the molecule was called inactive and the cell number change is -6.3%. Consider `Cc1cc(NC(=O)c2ccc(C)c([N+](=O)[O-])c2)no1`, for which the result was inactive and the cell number change is 0.478%. With `CC(C)(C)NC(=O)CN(C(=O)CCN1CCCc2ccccc21)C(C)(C)C`, the Potency is 14.6 µM (active).

With `COc1ccccc1-c1nn(-c2ccccc2)cc1C(=O)N1CCN(C(=O)c2ccco2)CC1`, the molecule was called inactive and the cell number change was 3.39%. Regarding `CCc1nnc(NS(=O)(=O)c2ccc(NC(=O)c3ccco3)cc2)s1`, the molecule was classed as inactive and the cell number change stood at -17.4%.

For `Cc1ccccc1-n1c(Cn2c(=O)sc3ccccc32)nnc1SCC(=O)N1CCOCC1`, the “lipid storage change, negative = inhibition” value was -10.7% (inactive) and the cell number change stood at -4.41%. On to `CCOc1ccc(NC(=O)CSc2nc(N3CCOCC3)nc(N3CCOCC3)n2)cc1`, for which the molecule was classed as inactive and the cell number change was 4.32%. Take `CC1CN(C(=O)c2ccc(COc3ccccc3Br)o2)CC(C)O1` (stereo unspecified): the “lipid storage change, negative = inhibition” value was 15.9% (inactive) and the cell number change was 21.6%. Turning to `C/C(=N\NC(=O)c1cccc(S(=O)(=O)N2CCOCC2)c1)c1ccc(OC(F)F)cc1`, the “lipid storage change, negative = inhibition” value is 24.9% (inactive) and the cell number change is 8.64%. For the molecule `CCOC(=O)N1CCN(C(=O)c2ccc(CNS(=O)(=O)c3ccc(OC)cc3)cc2)CC1`, the outcome was inactive. For the molecule `CCN(CC)CCCN(C(=O)Cn1nnc(-c2ccc(OC)c(OC)c2)n1)C(C(=O)NC(C)(C)C)c1ccc(F)cc1` (stereo unspecified), the “lipid storage change, negative = inhibition” value is -9.11% (inactive) and the cell number change was -0.835%. On to `O=C1Cc2ccccc2N1c1ccccc1`, for which the “lipid storage change, negative = inhibition” value is 8.9% (inactive) and the cell number change was 11.5%.

Take `COc1ccccc1CNC(=O)c1oc2ccc(S(=O)(=O)N3CCOCC3)cc2c1C`: the Potency was 29.1 µM (active) and the cell number change is -8.7%.

In the case of `Cc1c(OC(C)C(=O)NCc2ccccn2)ccc2c3c(c(=O)oc12)CCC3` (stereo unspecified), the Potency was 11.6 µM (active) and the cell number change is -27.2%. As to `O=C(NCCCCO)c1ccc2c3c(cccc13)CC2`, the “lipid storage change, negative = inhibition” value was -7.19% (inactive) and the cell number change is -6.57%.
